Reference: PubChem BioAssay (NCATS)
Several values for one entry are separate records, joined by “and”; a condition that tells them apart may be missing. Identical values can stand only once. Records with an inconclusive call do not appear. Activity calls are given as the source filed them. Calls come from the whole dose curve; as a rule, active = well fitted activation curve with a large enough effect; inconclusive = small, poorly fitted or top-dose-only effect; inactive = no such curve, though single readings can be large or run the other way.
Potency is the fitted concentration of half-maximal effect.

Each compound was assayed against Cellular tumor antigen p53 (Homo sapiens) (UniProt P04637) (assay: Primary qHTS for small molecule compounds that upregulate eGFP-tagged delta133p53alpha (in N-terminal) cells. (AID 2060322; note: nearly all actives have a fitted effect of over 75% in size;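 for activation: cells pre-induced with doxycycline then dosed without doxycycline; series mostly up to about 56 µM; 0% = DMSO vehicle and 100% = reference activator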)). Details: NCI-H358 eGFP-delta133p53alpha fluorescence, 24 h; activation: active compounds read high.
Cellular tumor antigen p53 (Homo sapiens), sequence (P04637 whole entry, looked up): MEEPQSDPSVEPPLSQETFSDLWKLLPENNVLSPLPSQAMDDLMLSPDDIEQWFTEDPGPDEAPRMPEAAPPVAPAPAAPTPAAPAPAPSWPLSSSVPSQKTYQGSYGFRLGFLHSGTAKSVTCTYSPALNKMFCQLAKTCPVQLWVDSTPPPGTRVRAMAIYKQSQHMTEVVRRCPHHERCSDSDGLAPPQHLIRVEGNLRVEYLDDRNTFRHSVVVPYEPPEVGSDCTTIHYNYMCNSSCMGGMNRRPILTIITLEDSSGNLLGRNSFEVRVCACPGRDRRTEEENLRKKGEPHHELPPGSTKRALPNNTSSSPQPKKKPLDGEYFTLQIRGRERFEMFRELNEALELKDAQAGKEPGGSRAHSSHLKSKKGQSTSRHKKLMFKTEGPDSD
In short: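 NCI-H358 cells pre-induced 24 h with 10 ng/ml doxycycline for eGFP-delta133p53alpha, plated dox-free and exposed 24 h at 37C to titrated compounds. Fixed, Hoechst-stained; gated GFP peak intensity by laser scanning cytometry, normalized to DMSO (0%) and 57.5 uM 5-azacytidine (100%).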
With OCCc1ccccc1 the activation was 1.69% (inactive). For O=C1NC(c2ccccc2)(c2ccccc2)C(=O)N1COP(=O)(O)O, the activation was -11.9% (inactive). With Nc1ccn([C@@H]2O[C@H](CO)[C@H](O)C2(F)F)c(=O)n1 the activation was 10.5% (inactive). In the case of Cc1cc(CCCOc2c(C)cc(-c3noc(C(F)(F)F)n3)cc2C)on1, the activation is reported as 19.8% (inactive). For O=C(/C=C/c1ccccc1)OC[C@H]1O[C@@H](OC(=O)c2cc(O)c(O)c(O)c2)[C@H](O)[C@@H](O)[C@@H]1O, the activation was -19.1% (inactive). With CC12CCC(CC1)C(C)(C)O2 the activation was -0.565% (inactive). For COc1cc(C(=O)NCCCCCC(=O)O)cc(OC)c1OC, the activation was -9.6% (inactive). In the case of Cc1nc2n(c(=O)c1CCN1CCC(C(=O)c3ccc(F)cc3)CC1)CCS2, the activation is reported as 23.2% (inactive). In the case of C[C@]12C=CC(=O)N[C@@H]1CC[C@H]1[C@H]3CC[C@@H](C(=O)Nc4cc(C(F)(F)F)ccc4C(F)(F)F)[C@@]3(C)CC[C@@H]12, the activation is reported as 9.28% (inactive). Cc1cc(NS(=O)(=O)c2ccc(N)cc2)no1 was tested, and the activation was -13.4% (inactive) and 7.02% (inactive). With Cc1oc(-c2ccccc2)nc1CCC(=O)c1ccc(CC2SC(=O)NC2=O)cc1 (stereo not given) the activation was -3.95% (inactive). With CC(=O)OC[C@H]1O[C@@H](OC(C)=O)[C@H](OC(C)=O)[C@@H]1OC(C)=O the activation was 28.8% (inactive). In the case of CCN(CC)CCOc1ccc(C(O)(Cc2ccc(Cl)cc2)c2ccc(C)cc2)cc1 (stereo not given), the activation is reported as -6.69% (inactive). In the case of CN1C(=O)CC(C)(c2ccccc2)C1=O (stereo not given), the activation is reported as 23.4% (inactive). With O=C(CCBr)N1CCN(C(=O)CCBr)CC1 the activation was 20.9% (inactive). In the case of CCCCCCCC/C=C/C(=O)O, the activation is reported as -2.82% (inactive). With COC(=O)c1cccnc1 the activation was -4.18% (inactive). With O=C1OCCN1/N=C/c1ccc([N+](=O)[O-])o1 the activation was -3.35% (inactive). CCOC(=O)c1c(N)sc2c1CCN(Cc1ccccc1)C2 was tested, and the Potency was 15.5 µM (active). With COc1ccc(CCC(=O)c2c(O)cc(O[C@@H]3O[C@H](CO)[C@@H](O)[C@H](O)[C@@H]3O[C@@H]3O[C@@H](C)[C@H](O)[C@@H](O)[C@@H]3O)cc2O)cc1O the activation was 22.6% (inactive). For CCCCCCCCCCC[C@@H](C[C@@H]1OC(=O)[C@H]1CCCCCC)OC(=O)[C@H](CC(C)C)NC=O, the activation was 2.82% (inactive). With COc1cc(C(=O)NCc2ccc(OCCN(C)C)cc2)cc(OC)c1OC the activation was 1.67% (inactive). For CCc1ccc(C=C2SC(=S)NC2=O)cc1, the activation was 32.5% (inactive). CN1CCN(N)CC1 was tested, and the activation was 0.837% (inactive). NS(=O)(=O)c1ccc(C(=O)O)cc1 was tested, and the activation was -37.9% (inactive). O=C(C=Cc1cccc(S(=O)(=O)Nc2ccccc2)c1)NO was tested, and the activation was 49% (inactive). With CSc1ccc(/C=C2/C(C)=C(CC(=O)O)c3cc(F)ccc32)cc1 the activation was -8.47% (inactive). In the case of CC(CC(C#N)(c1ccccc1)C(C)C)N(C)C (stereo not given), the activation is reported as -0.837% (inactive). With NS(=O)(=O)c1cc2c(cc1C(F)(F)F)NC(Cc1ccccc1)NS2(=O)=O (stereo not given) the activation was -6.69% (inactive). Cc1nc(NC(=O)N2CCC[C@@H]2C(N)=O)sc1-c1ccnc(C(C)(C)C(F)(F)F)c1 was tested, and the activation was -9.38% (inactive). With Cc1cn([C@H]2C[C@H](F)[C@@H](CO)O2)c(=O)[nH]c1=O the activation was 0.837% (inactive). CC(C)OC(=O)[C@H](C)N[P@](=O)(OC[C@H]1O[C@@H](n2ccc(=O)[nH]c2=O)[C@](C)(F)[C@H]1O)Oc1ccccc1 was tested, and the activation was 15% (inactive). For O=C(O)c1ccccc1NCCc1ccccc1, the activation was -1.69% (inactive). For COc1ccc2c(c1)c(CC(=O)OCC(=O)O)c(C)n2C(=O)c1ccc(Cl)cc1, the activation was -15.1% (inactive) and 5.95% (inactive). With O=[N+]([O-])c1cccc(S(=O)(=O)NCCNS(=O)(=O)c2cccc([N+](=O)[O-])c2)c1 the activation was 24.3% (inactive). With CCCCN=C(N)NC(=N)N the activation was 9.6% (inactive). For COC(=O)C=CC(=O)OC, the activation was -16.5% (inactive). For C[C@]12C=CC(=O)C=C1CC[C@@H]1C2=CC[C@]2(C)[C@@H](C(=O)CN3CCN(c4cc(N5CCCC5)nc(N5CCCC5)n4)CC3)CC[C@@H]12, the activation was -22.1% (inactive). NCc1ccccc1Sc1ccccc1CO was tested, and the activation was 15.3% (inactive). In the case of Cc1ccc(O)c([C@H](CCN(C(C)C)C(C)C)c2ccccc2)c1, the activation is reported as 10.7% (inactive).
